Laboratory results: the OligoGym collection

molecular target: DHX35; assay: pooled miR-30 sensor sort-seq; sequence = guide strand; settings: shRNA
Note: reference of the scale not given here.

Sequence	sensor-assay potency score (higher = more potent)
TTCATTCGTAGAGACATGCTTG	0.0862
TAAAATATGATTCCTAAGCTTG	-0.148
TAAGGGTTGTAAACAACCGTTG	-0.768
TAGGCGACAGTCTTTGTCCAGA	-0.612
ATAAGGGTTGTAAACAACCGTT	-1.1

molecular target: DICER1; assay: as above; settings: shRNA

Sequence	sensor-assay potency score (higher = more potent)
TTAGATTGAACATAGGATCGAT	0.532
TTCCACAGTGACTCTGACCTTC	0.615
TGTAACTTCGACCAACACCTTT	-0.933
TTGACCAAGAACACCGTCCTTT	0.276
TATAAATCTGATATGTTCCTGA	0.759
TTATTTTGTCTGTATCCGCTAA	-0.197
TTAAAGTAGAATCTCTTTCTTT	0.229
TAGATTGAACATAGGATCGATA	-1.08
TTTGATTGTAAGAAAGACCATT	-0.387
TTTTCTTTACAAAAGCTCCTGA	0.34
TTGTTTTATAATATTCTGCAAA	-0.989
TTATTCTTGAATCTGTAGTTGA	0.19

molecular target: DIRAS3; assay: as above; settings: shRNA

Sequence	sensor-assay potency score (higher = more potent)
TAACATAGTGAAATGAGTCCAC	0.953
TTGCCGTCGCCACTCTTGCTGT	-1.2
TACTTTAAATACATCATGCTAC	-0.338
TTACAGTCCAAACAACAGCACA	-1.35
TTGTTACCTTTGATCTTGCAGA	-0.643
TTTAAATACATCATGCTACATT	-0.644
TACATCATGCTACATTTTGTTC	-1.42
TTCCACTCCATCGCACAGGTGG	-0.748
TAATCTCTGATCTTCCTGTGGG	0.371
TTGTCAAGCAGCTTCTCAGTGG	-0.353
TATACGTATTGACAACATGGAT	-1.16

molecular target: DLAT; assay: as above; settings: shRNA

Sequence	sensor-assay potency score (higher = more potent)
TCTTTTTCTACAATGATACAGA	-0.772
TGATTTTGTCTTATAACTGTGT	0.275
TTTAAATCTGTTACTTCGGTTG	-0.374
TTTGATTGCATTAATCGCTGTG	0.738
TTTCTCTACTGCCAACTTCTTT	-1.09
TTGGTGATTCTACCATCTGGTC	-1.07
TTTGTCTTATAACTGTGTCCAT	-0.255
TTCTCCCATATTTACATCGATA	-1.59
TTGCTGATTGGGATATCTGTGA	-0.131
TTTTTCTACAATGATACAGAGT	-0.634
TATCTGTGAAGACACCTGTAGG	-1.1
TTGATTGCATTAATCGCTGTGC	0.199
